Source: PubChem BioAssay (Tox21)
Values without a mark were called inactive. Records with an inconclusive call do not appear. Entries that show only a call come without a potency. Active and inactive are the calls of the source. Unless noted, calls follow the shape of the dose curve; as a rule, active = well fitted curve in the direction sought with a large enough effect in the repeat runs; inconclusive = weak or mixed curves; inactive = no such curve, though single readings can be large; an effect the other way counts as inactive or inconclusive.

How the values were obtained:
[1] = A CellTox Green Cytotoxicity Assay to monitor cytotoxicity in HepG2 cells - 8 hour (AID 1224890); also: nearly all actives have a fitted effect of over 45% in size
In short: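 Measurements at 0, 8, 16, 24, 32 and 40 h of treatment captured CellTox Green fluorescence in HepG2 cells that had been co-plated with reagent and preincubated 5 h at 37 C/5% CO2.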

[2] = qHTS assay to identify small molecule antagonists of the estrogen receptor alpha (ER-alpha) signaling pathway using the BG1 cell line in the presence of 0.1 nM 17-beta-estradiol - cell viability counter screen (AID 1259241); also: nearly all actives have a fitted effect of over 40% in size
In short: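 Viability in VM7Luc4E2 cells after 22 hr compound exposure under 0.1 nM 17beta-estradiol stimulation, by CellTiter-Fluor.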

[3] = qHTS assay to identify small molecule antagonists of the androgen receptor (AR) signaling pathway using the MDA cell line in the presence of 0.5 nM R1881 - cell viability counter screen (AID 1259242); also: nearly all actives have a fitted effect of over 45% in size
In short: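 Concentration-response screen of compounds for toxicity in MDA-kb2 reporter cells: 16 hr at 37C with 0.5 nM R1881, endpoint live-cell protease fluorescence measured in the reporter wells.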

[4] = molecular target: Androgen receptor (Homo sapiens) (UniProt P10275); test: qHTS assay to identify small molecule antagonists of the androgen receptor (AR) signaling pathway using the MDA cell line in the presence of 0.5 nM R1881 (AID 1259243); also: nearly all actives have a fitted effect of over 50% in size
In short: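 With R1881 held at 0.5 nM (final), compound effects on MMTV-luciferase expression in MDA-kb2 cells were scored by luminescence after a 16 hr, 37C incubation.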

[5] = molecular target: Estrogen receptor (Homo sapiens) (UniProt P03372); test: qHTS assay to identify small molecule antagonists of the estrogen receptor alpha (ER-alpha) signaling pathway using the BG1 cell line in the presence of 0.1 nM 17-beta-estradiol (AID 1259244); also: nearly all actives have a fitted effect of over 50% in size
In short: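 Compounds were tested against 0.1 nM (final) 17beta-estradiol in VM7Luc4E2 cells, which express full-length ER-alpha and an ERE-luciferase reporter; luminescence was recorded following 22 h exposure.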

[6] = qHTS assay to identify small molecule HDAC inhibitors (AID 1259364);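 also: wild-type HCT-116 cells with endogenous class I/II HDAC activity; top concentration of the series differs between compounds; nearly all actives have a fitted effect of over 45% in size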
In short: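 Screening used wild-type human colon HCT-116 cells incubated overnight, dosed with compounds for 2 hours, and assayed with a homogeneous luminogenic HDAC I/II reagent for 30 minutes at room temperature.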

[7] = qHTS assay to identify small molecule HDAC inhibitors - cell viability counter screen (AID 1259365); also: series mostly up to about 92 µM; nearly all actives have a fitted effect of over 50% in size
In short: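 Cytotoxicity was gauged in wild-type HCT-116 cells after a brief 2hr treatment with DMSO-dissolved compounds at 37C and 5% CO2, using CellTiter-Glo luminescence developed for 30min at room temperature.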

[8] = qHTS assay to identify small molecule agonists of the sonic hedgehog signaling (Shh) pathway - cell viability counter screen (AID 1259366); also: nearly all actives have a fitted effect of over 50% in size
In short: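 Stable Gli1-Luc NIH/3T3 clone, 2,000 cells/well. Compound exposure 24hr at 37C. Read-out: CellTiter-Fluor fluorescence.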

[9] = qHTS assay to identify small molecule antagonists of the sonic hedgehog signaling (Shh) pathway - cell viability counter screen (AID 1259367); also: nearly all actives have a fitted effect of over 55% in size
In short: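 CellTiter-Fluor signal in conditioned medium-stimulated 3T3 Gli1-Luc cells, 23 hr compound exposure, 37C.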

[10] = qHTS assay to identify small molecule agonists of the sonic hedgehog signaling (Shh) pathway (AID 1259368; calls by dose curve;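 also: NIH/3T3-derived 3T3Gli1-Luc cells carrying a stable Gli1-driven firefly luciferase reporter; series mostly up to about 92 µM; nearly all actives have a fitted effect of over 15% in size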)
In short: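 Hedgehog pathway agonism scored by increased firefly luciferase luminescence in 3T3Gli1-Luc cells treated 24 hr at 37 C; detection used a 30 min room-temperature reagent incubation.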

[11] = qHTS assay to identify small molecule antagonists of the sonic hedgehog signaling (Shh) pathway (AID 1259369; calls by dose curve; also: nearly all actives have a fitted effect of over 45% in size; also: potency is read from the fitted curve at half-maximal effect)
In short: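 NIH/3T3 stable Gli1-Luc clone, 2,000 cells/well, 4hr settle; cpd + conditioned medium 24hr; Luc reagent 30min RT; luminescence.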

[12] = qHTS assay to identify small molecule agonists of the androgen receptor (AR) signaling pathway in the presence of an antagonist - cell viability counter screen (AID 1259379);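 also: MDA-kb2 human breast cancer cells carrying an MMTV luciferase reporter; series mostly up to about 92 µM; nearly all actives have a fitted effect of over 25% in size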
In short: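 MDA-kb2 viability measured by CellTiter-Fluor fluorescence in the same wells as the luciferase signal; nilutamide 3.0uM final; 15-point compound titration; 16 hr at 37C.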

[13] = qHTS assay to identify small molecule agonists of the estrogen receptor beta (ER-beta) signaling pathway - cell viability counter screen (AID 1259380); also: nearly all actives have a fitted effect of over 30% in size
In short: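 Measured: luminescence from CellTiter-Glo after 30 min at room temperature, added to wells already read for the LiveBLAzer FRET reporter (2 hr substrate); ER-beta-UAS-bla HEK293T cells had 16 hr compound treatment at 37C, 5% CO2.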

[14] = molecular target: Androgen receptor (Homo sapiens) (UniProt P10275); test: qHTS assay to identify small molecule agonists of the androgen receptor (AR) signaling pathway in the presence of an antagonist (AID 1259381; calls by dose curve; also: nearly all actives have a fitted effect of over 15% in size)
In short: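 Luminescent ONE-Glo read, 30min at room temperature, follows 16hr compound exposure (15 concentrations) of MDA-kb2 cells at 37C, 0% CO2, with nilutamide added at 3.0uM final.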

[15] = qHTS assay to identify small molecule antagonists of the estrogen receptor beta (ER-beta) signaling pathway - cell viability counter screen (AID 1259382);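 also: HEK293T cells carrying ER-beta-UAS-bla reporter stimulated with estradiol; series mostly up to about 92 µM; nearly all actives have a fitted effect of over 55% in size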
In short: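 Readout: luminescence, CellTiter-Glo, same wells as bla assay. System: ER-beta-UAS-bla GripTite HEK293T, 2% charcoal-stripped FBS. Exposure: compounds plus 1nM 17-beta-estradiol, 16 hr, 37C.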

[16] = qHTS assay to identify small molecule agonists or antagonists of the thyroid stimulating hormone receptor (TSHR) signaling pathway - wild type cell line counter screen (AID 1259384; calls by dose curve)
In short: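 Counter screen in untransfected Hek293: compounds (15-point titration, triplicate) plus phosphodiesterase inhibitor Ro20-1724 added after 18 h plating; 30 min RT. Intracellular cAMP via competitive d2/cryptate immunoassay, 1 h incubation.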

[17] = molecular target: Estrogen receptor beta (Homo sapiens) (UniProt Q92731); test: qHTS assay to identify small molecule agonists of the estrogen receptor beta (ER-beta) signaling pathway (AID 1259377; active = well fitted activation curve with a large enough effect in the signal ratio in the repeat runs, not every such curve was filed as active; the % refers to the signal ratio)
In short: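 Measured by fluorescence intensity from a B/G FRET beta-lactamase substrate (2 h, room temperature) in ER-beta-UAS-bla HEK293T cells treated with DMSO-dissolved compounds for 16 hr at 37C and 5% CO2.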

[18] = molecular target: Estrogen receptor beta (Homo sapiens) (UniProt Q92731); test: qHTS assay to identify small molecule antagonists of the estrogen receptor beta (ER-beta) signaling pathway (AID 1259378; active = well fitted inhibition curve with a large enough effect in the signal ratio in the repeat runs, not every such curve was filed as active; the % refers to the signal ratio)
In short: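 Antagonist mode: compounds added to beta-lactamase reporter HEK293T ER-beta-UAS cells stimulated with E2 (1nM final), 16 hr at 37C. LiveBLAzer B/G FRET substrate, 2 hours room temperature, fluorescence read-out.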

[19] = molecular target: Estrogen receptor (Homo sapiens) (UniProt P03372); test: qHTS assay to identify small molecule agonists of the estrogen receptor alpha (ER-alpha) signaling pathway in the presence of an antagonist (AID 1259383; calls by dose curve; also: top concentration of the series differs between compounds; nearly all actives have a fitted effect of over 15% in size)
In short: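 Quantitative HTS confirmation: compounds titrated at 15 concentrations onto estrogen-deprived VM7Luc4E2 cells carrying a four-ERE luciferase construct, with ICI-182,780 present at 10.0nM final. Signal is luminescence after 22hr exposure.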

[20] = qHTS assay to identify small molecule phospholipidosis (PLD) inducers (AID 1259344; active = well fitted curve in the direction sought with a large enough effect; an effect the other way counts as inactive or inconclusive)
In short: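 Accumulated phospholipid, stained red by LipidTOX during 24 h compound treatment of HepG2 cells at 37 C, is quantified from images as pit number and intensity, normalised per cell using Hoechst-stained nuclei.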

Sequence of Estrogen receptor beta (Homo sapiens) (Q92731 whole entry, looked up): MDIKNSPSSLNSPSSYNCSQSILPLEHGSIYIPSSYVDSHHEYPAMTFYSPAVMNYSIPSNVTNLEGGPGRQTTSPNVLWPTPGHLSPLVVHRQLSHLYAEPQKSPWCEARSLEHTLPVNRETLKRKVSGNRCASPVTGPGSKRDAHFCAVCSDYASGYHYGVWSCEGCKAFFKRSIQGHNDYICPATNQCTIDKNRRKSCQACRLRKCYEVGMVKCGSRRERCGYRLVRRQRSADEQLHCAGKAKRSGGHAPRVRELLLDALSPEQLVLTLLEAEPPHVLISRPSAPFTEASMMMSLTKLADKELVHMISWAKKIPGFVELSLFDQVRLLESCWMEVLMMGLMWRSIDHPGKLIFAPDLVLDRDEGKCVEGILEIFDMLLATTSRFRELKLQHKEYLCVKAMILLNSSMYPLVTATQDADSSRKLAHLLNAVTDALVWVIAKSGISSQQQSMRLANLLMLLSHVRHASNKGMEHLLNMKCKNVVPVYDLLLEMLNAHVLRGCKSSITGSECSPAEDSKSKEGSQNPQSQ
Sequence of Androgen receptor (Homo sapiens) (P10275 whole entry, looked up): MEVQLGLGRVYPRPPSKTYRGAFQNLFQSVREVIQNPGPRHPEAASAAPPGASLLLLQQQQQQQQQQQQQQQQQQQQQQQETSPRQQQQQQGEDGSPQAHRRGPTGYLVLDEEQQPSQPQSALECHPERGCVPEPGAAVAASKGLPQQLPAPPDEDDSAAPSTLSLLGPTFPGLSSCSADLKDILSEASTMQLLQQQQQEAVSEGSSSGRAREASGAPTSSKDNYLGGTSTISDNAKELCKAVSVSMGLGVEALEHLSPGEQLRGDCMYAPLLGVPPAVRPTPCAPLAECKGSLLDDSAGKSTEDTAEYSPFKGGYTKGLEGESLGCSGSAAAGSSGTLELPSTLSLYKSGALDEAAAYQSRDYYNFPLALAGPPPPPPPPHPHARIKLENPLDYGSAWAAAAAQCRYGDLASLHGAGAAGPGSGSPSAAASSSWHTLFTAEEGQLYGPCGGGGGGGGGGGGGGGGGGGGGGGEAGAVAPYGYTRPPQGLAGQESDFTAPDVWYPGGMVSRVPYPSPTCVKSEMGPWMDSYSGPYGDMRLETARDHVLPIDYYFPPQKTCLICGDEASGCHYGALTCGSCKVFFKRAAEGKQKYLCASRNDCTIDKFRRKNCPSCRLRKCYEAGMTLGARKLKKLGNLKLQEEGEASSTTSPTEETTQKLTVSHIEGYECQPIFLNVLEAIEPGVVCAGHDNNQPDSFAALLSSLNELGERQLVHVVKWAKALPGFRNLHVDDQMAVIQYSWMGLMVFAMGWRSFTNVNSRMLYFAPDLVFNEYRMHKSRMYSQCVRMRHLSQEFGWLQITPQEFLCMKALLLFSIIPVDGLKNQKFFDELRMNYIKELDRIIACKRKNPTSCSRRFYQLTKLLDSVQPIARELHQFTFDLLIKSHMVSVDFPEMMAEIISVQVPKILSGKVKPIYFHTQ
Sequence of Estrogen receptor (Homo sapiens) (P03372 whole entry, looked up): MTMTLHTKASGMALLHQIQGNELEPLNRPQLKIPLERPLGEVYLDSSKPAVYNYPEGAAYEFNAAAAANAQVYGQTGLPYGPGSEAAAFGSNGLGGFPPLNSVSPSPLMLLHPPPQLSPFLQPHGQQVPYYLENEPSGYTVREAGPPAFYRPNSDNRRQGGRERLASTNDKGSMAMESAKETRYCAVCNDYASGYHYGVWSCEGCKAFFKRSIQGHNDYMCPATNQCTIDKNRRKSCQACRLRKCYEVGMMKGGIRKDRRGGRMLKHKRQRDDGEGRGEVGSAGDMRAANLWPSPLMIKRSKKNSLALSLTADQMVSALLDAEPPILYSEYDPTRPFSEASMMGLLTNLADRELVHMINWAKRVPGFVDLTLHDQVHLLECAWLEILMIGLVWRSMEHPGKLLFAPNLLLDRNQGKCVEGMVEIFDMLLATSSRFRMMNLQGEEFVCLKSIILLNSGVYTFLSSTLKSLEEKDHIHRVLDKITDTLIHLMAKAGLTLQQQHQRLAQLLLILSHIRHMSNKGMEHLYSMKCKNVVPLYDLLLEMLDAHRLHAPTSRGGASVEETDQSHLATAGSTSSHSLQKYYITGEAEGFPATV

SMILES	Potency [1]	Potency [2]	Potency [3]	Potency [4]	Potency [5]	Potency [6]	outcome [7]	Potency [8]	Potency [9]	Potency [10]	Potency [11]	Potency [12]	Potency [13]	Potency [14]	Potency [15]	outcome [16]	Potency [17]	Potency [18]	Potency [19]	Potency [20]
O=C(C1CCCCC1)N1CC(=O)N2CCCc3ccccc3C2C1 (stereo not given)	inactive	inactive	inactive	inactive	inactive	inactive	inactive	inactive	inactive	inactive	inactive	inactive	inactive	inactive	inactive	inactive				
CCCN(C1CCN(C(=O)C2CCNCC2)CC1)[C@@H]1CCc2ccc(OC)cc2C1	inactive	inactive	inactive	inactive		inactive	inactive		inactive	inactive	4.33 µM (active)			inactive		inactive	inactive	inactive		
CCCOC(C)=O	inactive	inactive	inactive	inactive		inactive		inactive	inactive	inactive	inactive		inactive	inactive	inactive	inactive	inactive	inactive	inactive	
CC1(C)[C@@H]2CC[C@]3(C2)[C@@H]1C(=O)CCC3(C)C	inactive	inactive	inactive	inactive	inactive	inactive	inactive	inactive	inactive	inactive	inactive	inactive		inactive	inactive	inactive	inactive	inactive		
O=c1[nH][nH]c2ccccc12	inactive	inactive	inactive	inactive		inactive	inactive	inactive	inactive	inactive	inactive	inactive		inactive		inactive		inactive	inactive	
CCCC1CCOC(C)S1 (stereo not given)	inactive	inactive	inactive	inactive		inactive	inactive	inactive	inactive	inactive		inactive	inactive	inactive	inactive	inactive	inactive	inactive		
OCCCO	inactive	inactive	inactive	inactive		inactive	inactive	inactive	inactive	inactive		inactive	inactive	inactive	inactive	inactive		inactive	inactive	
CCN(CCCCOC(=O)c1ccc(OC)c(OC)c1)C(C)Cc1ccc(OC)cc1 (stereo not given)	inactive	inactive	inactive		inactive	inactive	inactive	inactive	inactive	inactive	inactive				inactive	inactive	inactive	inactive	inactive	inactive
